The values below come from PubChem BioAssay (NCATS).

Experiment [1] is described as follows: UWB1.289 Cancer Cell Toxicity qHTS against the NCATS CANVASS Library (AID 1347347). Further: series mostly up to about 38 µM; nearly all actives have a fitted effect of over 60% in size. The essentials: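 Following a 4 h pre-incubation of 1000 seeded cells, compounds were pinned in an 11-pnt dilution series and left for 72 h; viability then came from CellTiter-Glo.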
A short description of experiment [2]: HEK293 18hr Apoptosis Induction qHTS against the NCATS CANVASS Library (AID 1347357). In a few lines:
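HEK293 cells (500/well, DMEM + 10% FBS) treated with an 11-point series for 18 h at 37 degrees C. Caspase-3/7 activity read by Caspase-Glo luminescence after 15 min at room temperature.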
In general terms: In qHTS, concentration-response curves come from the screen itself.

Experiment [3] can be described thus: HEK293 12hr Apoptosis Induction qHTS against the NCATS CANVASS Library (AID 1347361). In a few lines: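 HEK293 cells (500/well) were exposed to an 11-point qHTS concentration series for 12 hours at 37 degrees C. Caspase-3/7 activity was then read by DEVD-substrate luciferase luminescence after 15 min at room temperature.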
A short description of experiment [4]: qHTS for Hypoxia signaling pathway (HIF-1) antagonists against the NCATS CANVASS Library (AID 1347374). Further: nearly all actives have a fitted effect of over 60% in size. Further: potency means the concentration at half of the fitted maximal effect. In a few lines:
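HRE-bla ME-180 cells in medium with 0.5% dialyzed FBS received compounds (11-point series) plus CoCl2 (60 uM addition stock) for 17 hrs at 37C. Beta-lactamase activity read with CCF4 (405 nm ex, 460/530 nm em); CellTiter-Glo viability measured in same wells.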

A short description of experiment [5]: qHTS for Antimalaria activity screened against the NCATS CANVASS Library (AID 1347380). Further: nearly all actives have a fitted effect of over 40% in size. Further: potency means the concentration at half of the fitted maximal effect. In a few lines:
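Dd2 strain, infected erythrocytes 2.5% Hct final / 0.3% parasitemia. 11-pt qHTS titration, 72 h, 37C, 5% O2, 5% CO2. Lysis buffer + SYBR Green, 18 h, fluorescence 485/535 nm.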

Experiment [6] is described as follows: Secretion counterscreen for inhibitors of the SERCaMP assay screened against the NCATS CANVASS Library (AID 1347390).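 Further: light from luciferase secreted into medium read as a measure of general secretion; series mostly up to about 77 µM.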 The essentials:
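SH-SY5Y cells with constitutively secreted GLuc reporter, 1000 cells/well, treated 20 h at 37C with compounds at 0.001 - 77 uM final; secreted luciferase read as luminescence after coelenterazine; Brefeldin A as positive control.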
In general terms: Counterscreens check selectivity or assay interference.

A short description of experiment [7]: KB-3-1 Cancer Cell Toxicity qHTS against the NCATS CANVASS Library (AID 1347366). Further: nearly all actives have a fitted effect of over 75% in size. In a few lines:
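KB-3-1 cells (500/well) in DMEM with 10% FBS were exposed to compounds for 72 h at 37C. Viability was read by CellTiter-Glo luminescence.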

Experiment [8] can be described thus: Inflammasome Signaling qHTS Counterscreen: IL-1-beta AlphaLISA counterscreen against the NCATS CANVASS Library (AID 1347381).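 Further: cell-free check with purified IL-1β in medium and no THP-1 cells; series mostly up to about 57 µM.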 In a few lines: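 Cell-free interference check: compounds added to medium spiked with 4 pg purified IL-1β. Anti-IL-1β acceptor beads (6 ug/mL) with 0.6 nM biotinylated antibody added for 1 h at RT, then streptavidin donor beads (24 ug/mL) for 30 min in the dark. AlphaLISA read at 680/615 nm.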

The nature of experiment [9]: qHTS for inhibitors of ER calcium dysfunction: SERCaMP assay screened against the NCATS CANVASS Library (AID 1347393). Further: nearly all actives have a fitted effect of over 40% in size. Further: potency means the concentration at half of the fitted maximal effect. In a few lines: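 qHTS in SH-SY5Y reporter cells: 16 h compound pretreatment, 4 h thapsigargin, then secreted Gaussia luciferase measured by luminescence.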

Records with an inconclusive call do not appear. The source made the active and inactive calls. The call rests on the fitted dose curve; in most records, active means well fitted curve in the direction sought with a large enough effect; inconclusive means small, poorly fitted or top-dose-only effect, or another doubt; inactive means no such curve, though single readings can be large; an effect the other way counts as inactive or inconclusive. Numbered stars: 1 amine (or outer) side, 2 acyl side, 3 side chain; on linkers, the order of the positions; unused ones are H or OH. Square brackets hold non-standard residues; d marks the D form. Peptide text beside a SMILES is read from it. X1 = CCCCCCCCCC(=O)[C@H](C(=O)[*:2])[C@@H]1CNC(=O)[C@@H](N[*:1])CS1

`CCCCCCCCCC(=O)[C@@H]1C(=O)N[C@@H](CC(C)C)C(=O)N[C@H](C)C(=O)N2CCC[C@H]2C(=O)N[C@@H](C(C)C)C(=O)N[C@H]2CS[C@H]1CNC2=O` (cyclo(L[dA]PV[X1])): the Potency entry in [1], in [2], in experiment [3], in experiment [4] and in experiment [6] was “inactive” each time. In addition, in experiment [5], the Potency is 0.0033 µM (active).

On to `C/C(=C\[C@H](C)C(=O)CCCC1CC(=O)NC(=O)C1)C(O)[C@@H](C)[C@H](O)C/C=C/CC/C=C/C(=O)O` (some centres not stated), for which the Potency result in [1], in [3], in experiment [7], in experiment [4], in experiment [5] and in experiment [9] was “inactive” in each case. The outcome in [8] was inactive.

With `CC1(C)[C@H](Br)CC[C@]23C[C@]4(C)C(=O)CC12C[C@H]34`, the Potency result in [2], in [7], in experiment [6] and in experiment [9] was “inactive” throughout. In [8], the result was inactive.

For the compound `C=C(C)[C@@H]1CC[C@]2(C)CC[C@]3(C)[C@H](CC[C@@H]4[C@@]5(C)CC[C@H](O)C(C)(C)[C@@H]5CC[C@]43C)[C@@H]12`, the Potency result in experiment [2], in experiment [3], in experiment [4], in experiment [5], in [6] and in [9] was “inactive” each time. In experiment [8], the outcome was inactive.

For `Cc1cc(O)cc2oc(C[C@H](C)O)cc(=O)c12`, the Potency entry in experiment [3], in experiment [5], in [6] and in experiment [9] was “inactive” in each case. Also, the result in experiment [8] was inactive.

As for `C=C1C(=O)C[C@H]2C[C@@H]1[C@]2(C)CCC=C(C)C`, the Potency result in [1], in experiment [2] and in experiment [6] was “inactive” in each case.

For the compound `C[C@@]12C[C@@H](C[C@H]3C(=O)O[C@@H](c4ccoc4)[C@H](OC(=O)c4ccccc4)[C@@H]31)OC2=O`, the Potency entry in experiment [1], in experiment [3], in experiment [7], in [4], in experiment [5] and in experiment [9] was “inactive” throughout. In addition, the call in experiment [8] was inactive.

Turning to `C=C1C(=O)O[C@H]2[C@H]1CC/C(CO)=C\CC[C@@]1(C)O[C@@H]21`, the Potency in experiment [5] is 0.0084 µM (active). For the same compound, the outcome in [8] was inactive.

Turning to `O=c1cc(-c2ccc(O)c(O[C@@H]3O[C@H](CO)[C@@H](O)[C@H](O)[C@H]3O)c2)oc2cc(O[C@@H]3O[C@H](CO)[C@@H](O)[C@H](O)[C@H]3O)cc(O)c12`, the Potency result in experiment [3], in experiment [7], in [4] and in [9] was “inactive” each time. Further, the Potency in experiment [5] was 0.0047 µM (active).

In the case of `COC1C(O)C(OC(N)=O)C(Oc2ccc3c(O)c(NC(=O)c4ccc(O)c(CC=C(C)C)c4)c(=O)oc3c2C)OC1(C)C` (configuration not stated), the Potency entry in experiment [2], in [3] and in [4] was “inactive” each time. Also, the compound was classed as inactive in [8]. In addition, in [9], the Potency is 27.2 µM (active).

For `CC(C)(Br)[C@@H](Cl)C[C@H](Br)[C@](C)(Cl)/C=C/Br`, the Potency entry in experiment [2], in experiment [3], in experiment [5] and in experiment [6] was “inactive” each time. Besides, the compound was classed as inactive in [8].

Consider `C/C=C1/CC[C@@H]2c3[nH]c4ccccc4c3CCN2C1`, for which the Potency result in [3], in experiment [4] and in experiment [6] was “inactive” each time. Moreover, in experiment [8], the compound was classed as inactive. Moreover, the Potency in [9] is 19.3 µM (active).

On to `CO[C@@H]1[C@H](O)[C@@H](C)O[C@@H](OC[C@H]2/C=C/C=C/C(=O)C(C)C[C@H](C)C(O[C@@H]3O[C@H](C)CC4(OC(=O)O[C@@H]4C)C3O)[C@@H](C)/C=C/C(=O)OC2C)[C@@H]1OC` (some centres not stated), for which the Potency entry in [2], in experiment [7] and in experiment [4] was “inactive” each time. Besides, in experiment [8], the call was inactive. Further, the Potency in [9] is 15.3 µM (active).

As to `COc1cc(O)c2c3c(c(O)cc(C)c13)C(=O)OC2`, the Potency result in experiment [1], in experiment [2], in [3], in experiment [4] and in experiment [5] was “inactive” each time. In experiment [8], the call was inactive.

With `C=C[C@]1(C)CC[C@@H]([C@H](C)C(=O)OCC)O1`, the Potency result in experiment [2], in experiment [3], in [7], in [4], in [6] and in [9] was “inactive” each time.

In the case of `O=C(O)CC1OC(=O)c2c(O)cccc21` (configuration not stated), the Potency result in experiment [3], in experiment [7] and in experiment [4] was “inactive” each time.

For the compound `O=C(O)CC1OCc2c(O)cccc21` (configuration not stated), the Potency entry in experiment [1], in [7] and in experiment [5] was “inactive” in each case. The outcome in [8] was inactive.

For `COc1ccc([C@@H]2c3cc(OC)c(OC)cc3C(=O)C(C)C2C)cc1OC` (some centres not stated), the Potency entry in experiment [2], in [4] and in experiment [6] was “inactive” throughout. In addition, in [8], the result was inactive. Besides, in experiment [9], the Potency is 38.4 µM (active).

For `C=C(C)CC[C@H](Cc1c(O)cc(O)c2c1O[C@H](c1ccc(O)cc1O)CC2=O)C(=C)C`, the Potency entry in experiment [2] and in [7] was “inactive” in each case. Besides, the results for the Potency in experiment [5] and in experiment [9] were 0.0059 µM (active) and 30.5 µM (active), respectively.

In the case of `COc1ccc(/C=C2\COc3cc(O)ccc3C2=O)cc1`, the Potency entry in experiment [3] and in experiment [6] was “inactive” throughout. Besides, in experiment [8], the outcome was inactive.

As to `C/C1=C/[C@@H](C)[C@H](O)C/C=C/CC/C=C/C(=O)O[C@@H]1[C@H](C)C(=O)/C=C/CC1CC(=O)NC(=O)C1`, in experiment [2], the Potency entry was “inactive”. For the same compound, the Potency is 7.47 µM (active) in [4] and 4.31 µM (active) in [9].

Turning to `C=C1C(=O)O[C@H]2C[C@H](C)[C@@H]3CC(=O)C(C)=C3[C@H](O)[C@H]12`, the Potency in experiment [4] is 7.47 µM (active).
